# Test results: PubChem BioAssay
# “And” between values parts separate entries of the source, which are not always exact repeats. Identical values can stand only once. Results filed as inconclusive are left out. The source made the active and inactive calls. Unless noted, no stated cut-off is given here; in the data, active means inhibition above about 80%; inactive means the rest.
# Legend:
# [1] = growth inhibition, single agent or in combination, cell-based, chromothripsis tumors, cisplatin or BGB combos (AID 1671449); details: LFS_MB_P medulloblastoma cells;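 further: cells exposed for 96 hours; 0% = vehicle DMSO and 100% = killing by high DMSO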
# [2] = growth inhibition, single agent and combos, cell-based, chromothripsis tumors, cisplatin or BGB combos (AID 1671450); details: HDN33 neuroblastoma cells, stronger effect = higher value;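 further: cells exposed to compound for four days; 0% = vehicle DMSO and 100% = cell killing by high DMSO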
# [3] = growth inhibition, single agents and combos, ICB984, cell-based, cisplatin or BGB combos, synergistic combos for chromothripsis tumors (AID 1671451; call rule not given here;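 further: cells exposed for 96 hours before readout; 0% = vehicle DMSO and 100% = killing by high DMSO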); details: ICB984 medulloblastoma cells, drug combinations, stronger effect = higher value
# [4] = growth inhibition, single agents and combos, LFS_MB_1R, cell-based, cisplatin or BGB combos, synergistic combos for chromothripsis tumors (AID 1671452); details: LFS_MB_1R medulloblastoma cells, stronger effect = higher value;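 further: cells exposed for 96 hours before readout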
# [5] = growth inhibition, single agents and combos, HTB85, cell-based, BGB or cisplatin IC20 combos, synergistic combos for chromothripsis tumors (AID 1671453); details: HTB85 osteosarcoma cells, drug combinations, stronger effect = higher value;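 further: cells exposed for 96 hours before readout; 0% = vehicle DMSO and 100% = high DMSO killing control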
# [6] = growth inhibition, single agents and combos, CRL2098, cell-based, BGB or cisplatin IC20 combos, synergistic combos for chromothripsis tumors (AID 1671454); details: CRL2098 osteosarcoma cells, drug combinations, stronger effect = higher value;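 further: cells exposed for 96 h before readout; 0% = vehicle DMSO and 100% = killing by high DMSO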
# [7] = growth inhibition, single agents and combos, HD-MB03, cell-based, BGB or cisplatin IC20 combos, synergistic combos for chromothripsis tumors (AID 1671455; in the data active means inhibition above about 83%;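 further: 0% = vehicle DMSO and 100% = high DMSO as cytotoxic control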); details: HD-MB03 medulloblastoma cells, stronger effect = higher value
# [8] = growth inhibition, single agents and combos, UWB1.289, cell-based, BGB or cisplatin combos, synergistic combos for chromothripsis tumors (AID 1671456); details: UWB1.289 ovarian carcinoma cells, stronger effect = higher value;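 further: cells exposed to compound for four days; 0% = vehicle DMSO and 100% = killing by high DMSO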
# [9] = growth inhibition, single agents and combos, LFS_MB_2R, cell-based, cisplatin combos, synergistic combos for chromothripsis tumors (AID 1671457); details: LFS_MB_2R medulloblastoma cells, stronger effect = higher value;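 further: cells exposed to compound for four days before readout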
# [10] = growth inhibition, MDA-MB-436, cell-based, BGB or cisplatin combos, synergistic combos for chromothripsis tumors (AID 1671458; call rule not given here;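 further: cells exposed for 96 hours; 0% = vehicle DMSO and 100% = killing by high DMSO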); details: MDA-MB-436 breast carcinoma growth inhibition, drug combinations, stronger effect = higher value
# [11] = UWB1.289_BRCA1 ovarian cancer growth, cell-based, BGB or cisplatin combinations (AID 1671459); details: UWB1.289 BRCA1 ovarian carcinoma, drug combinations, stronger effect = higher value
# [12] = drug combination toxicity in non-malignant astrocytes – cell-based, BGB or cisplatin IC20 combos, cytotoxicity control for chromothriptic childhood tumor combination screen (AID 1671460); details: Human astrocytes, viability inhibition, drug combinations, at 0.5 µM, stronger effect = higher value;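 further: cells exposed to compounds for 96 hours before viability readout; 0% = vehicle and 100% = killing control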
# [13] = BT084 cell growth, single and combined drugs, ICGC_MB145, cisplatin and BGB IC40 combos (AID 1671461); details: BT084 medulloblastoma cells, drug combinations, stronger effect = higher value;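 further: cells exposed to drugs for 96 hours; 0% = vehicle DMSO and 100% = high DMSO full killing control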
# [14] = RCMB18 cell growth, single agent and combined, cisplatin and BGB IC40 combos (AID 1671462); details: RCMB18 medulloblastoma cells, stronger effect = higher value;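 further: cells exposed to compound for four days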
# [15] = CRL1545 cell growth, single agent and combined, cisplatin and BGB IC20 combos (AID 1671464); details: CRL1545 osteosarcoma cells, stronger effect = higher value;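 further: cells exposed to compound for 96 hours before readout; 0% = vehicle DMSO and 100% = high DMSO killing control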
# [16] = MELAS cybrid and Rieske KO viability enhancers – cell-based, MELAS cybrids, Rieske KO mouse fibroblasts, CellTiter-Glo, primary screen (AID 1508586;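 active means mean z-score across replicates of 1.96 or higher in either the MELAS or the Rieske mutant cell line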;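 further: z relative to plate mean and SD of compound and empty wells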); details: low glucose
# [17] = viability loss in pontine glioma line – cell-based, SU-DIPG-XVII, MIPE5.0, CellTiter-Glo, qHTS, dose response (AID 1347060; cut-off not given, nearly all actives have AC50 up to about 26 µM); details: CellTiter-Glo ATP luminescence
# [18] = tested on: Aerobactin synthetase IucA (Klebsiella pneumoniae); test: inhibition of K. pneumoniae IucA enzyme – biochemical, Tocris library, absorbance (AID 1345561; call rule not given here;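 further: 100% = enzyme without compound and 0% = no enzyme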); details: purified IucA enzyme assay, absorbance (OD) read-out; stronger effect = lower value;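 tested at 8 µM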
# [19] = target: NAD(+) hydrolase SARM1 (Homo sapiens) (UniProt Q6SZW1); test: blocking NAD cleavage by SARM1 SAM-TIR – cell lysate, NAD-Glo luminescence (AID 1508614;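 active means compound whose remaining NAD level is above about 45 nM, limit read from the data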); details: SAM-TIR HEK293T lysate NADase, at 1 µM, stronger effect = higher value
# [20] = compounds altering viability of human ES cells (AID 493140; call rule not given here;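 further: cells exposed to compounds for four days before counting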); details: human embryonic stem cell survival screen; stronger effect = higher value
# [21] = measured here: combination with BGB IC40, at 0.05 µM
# [22] = measured here: with BGB IC20 combination, at 0.5 µM
# [23] = measured here: with cisplatin IC20 combination, at 0.5 µM
# [24] = measured here: combination with cisplatin, at 0.5 µM
# [25] = measured here: combination with cisplatin, at 5 µM
# [26] = MELAS cybrid survival, CellTiter-Glo 48 h, stronger effect = higher value
# [27] = Rieske KO mouse fibroblast survival, CellTiter-Glo 72 h
# Sequence of NAD(+) hydrolase SARM1 (Homo sapiens) (Q6SZW1 whole entry, looked up): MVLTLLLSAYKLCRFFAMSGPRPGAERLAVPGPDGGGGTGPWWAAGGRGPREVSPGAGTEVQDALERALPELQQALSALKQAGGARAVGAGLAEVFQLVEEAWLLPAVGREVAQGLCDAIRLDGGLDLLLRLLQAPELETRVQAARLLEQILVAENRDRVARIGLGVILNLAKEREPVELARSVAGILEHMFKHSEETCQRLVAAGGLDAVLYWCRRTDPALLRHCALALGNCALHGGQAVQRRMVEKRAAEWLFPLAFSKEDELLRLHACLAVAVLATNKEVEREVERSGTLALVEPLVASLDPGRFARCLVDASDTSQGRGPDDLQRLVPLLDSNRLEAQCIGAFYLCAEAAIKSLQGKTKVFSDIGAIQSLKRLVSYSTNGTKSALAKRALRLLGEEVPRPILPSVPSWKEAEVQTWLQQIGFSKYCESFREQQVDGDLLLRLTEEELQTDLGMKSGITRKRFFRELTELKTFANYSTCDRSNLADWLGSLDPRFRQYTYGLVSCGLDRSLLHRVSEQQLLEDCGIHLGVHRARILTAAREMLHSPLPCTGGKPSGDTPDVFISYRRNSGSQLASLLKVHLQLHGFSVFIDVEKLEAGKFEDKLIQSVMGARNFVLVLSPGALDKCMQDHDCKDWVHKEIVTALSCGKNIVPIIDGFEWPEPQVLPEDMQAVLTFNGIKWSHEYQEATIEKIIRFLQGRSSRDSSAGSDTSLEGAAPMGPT
compound,measurement,setting,value
CO[C@H]1C=CO[C@@]2(C)Oc3c(C)c(O)c4c(O)c(c5c(nc6cc(C)ccn65)c4c3C2=O)NC(=O)C(C)=CC=C[C@H](C)[C@H](O)[C@@H](C)[C@@H](O)[C@@H](C)[C@H](OC(C)=O)[C@@H]1C,inhibition,"[1]; at 0.5 µM, stronger effect = higher value",-25.7% (inactive) and 0.03% (inactive)
same,inhibition,"[1]; measured here: combination with BGB IC20, at 0.005 µM",-21% and -12.6%
same,inhibition,"[1]; measured here: combination with BGB IC40, at 0.005 µM",-15.4% and -21%
same,inhibition,[1]; [21],-19.4% and -36.7%
same,inhibition,"[1]; measured here: combination with cisplatin, at 0.5 µM, stronger effect = higher value",-19.3% and -0.506%
same,inhibition,"[1]; measured here: combination with cisplatin, at 5 µM, stronger effect = higher value",-24.8% and 7.24%
same,inhibition,"[2]; BGB combo, at 5 µM",-5.62% and -13.7%
same,inhibition,[2]; at 0.5 µM,-1.69% (inactive) and -3.15% (inactive)
same,inhibition,"[2]; cisplatin combo, at 5 µM",-20.9% and -12.7%
same,inhibition,[2]; [22],24.2% and -1.36%
same,inhibition,[2]; [23],-2.79% and 1.82%
same,inhibition,"[2]; single agent, at 5 µM",-32.3% and -1.92%
same,inhibition,"[3]; BGB IC20 combo, at 0.005 µM",0.503% and -4.57%
same,inhibition,"[3]; BGB IC40 combo, at 0.005 µM",18.5% and -33.7%
same,inhibition,"[3]; BGB IC40 combo, at 0.05 µM",-2.72% and 6.47%
same,inhibition,[3]; at 0.5 µM,-25.8% (inactive) and -13.5% (inactive)
same,inhibition,"[3]; cisplatin combo, at 0.05 µM",-2.72% and 3.11%
same,inhibition,"[3]; cisplatin combo, at 0.5 µM",-37.2% and -4.35%
same,inhibition,"[3]; cisplatin combo, at 5 µM",-14.1% and -11.2%
same,inhibition,"[3]; measured here: 5 uM single agent, at 5 µM",-18.1% and 0.267%
same,inhibition,[4]; at 0.5 µM,17.8% (inactive) and -17.4% (inactive)
same,inhibition,[4]; [21],-4.04% and -14.4%
same,inhibition,[4]; [24],-10.1% and -31.8%
same,inhibition,[4]; [25],-6.72% and -38.3%
same,inhibition,[5]; at 0.5 µM,-5.41% (inactive) and -9.58% (inactive)
same,inhibition,"[5]; measured here: with BGB IC20, at 0.5 µM",-40.5% and -14.9%
same,inhibition,"[5]; measured here: with BGB IC20, at 5 µM",-22.4% and -7.39%
same,inhibition,"[5]; measured here: with cisplatin IC20, at 0.5 µM",16.5% and -6.9%
same,inhibition,"[5]; measured here: with cisplatin IC20, at 5 µM",10.3% and 21%
same,inhibition,"[5]; single agent, at 5 µM",-1.97% and 12.2%
same,inhibition,[6]; at 0.5 µM,-18.8% (inactive) and -34.3% (inactive)
same,inhibition,"[6]; measured here: combination with BGB at IC20, at 0.5 µM",-28.7% and -29%
same,inhibition,"[6]; measured here: combination with cisplatin at IC20, at 0.5 µM",-10.1% and -43.6%
same,inhibition,[7]; at 0.5 µM,-6.38% (inactive) and 5.86% (inactive)
same,inhibition,"[7]; measured here: combo with BGB at IC20, at 0.5 µM",-2.33% and 1.22%
same,inhibition,"[7]; measured here: combo with cisplatin at IC20, at 0.5 µM",-9.26% and 19.1%
same,inhibition,[8]; at 0.5 µM,4.48% (inactive) and 6.54% (inactive)
same,inhibition,"[8]; measured here: inhibition with BGB combination, at 0.05 µM",-18.6% and -11.7%
same,inhibition,"[8]; measured here: inhibition with cisplatin combination, at 0.05 µM",-10.6% and 10.3%
same,inhibition,[9]; at 0.5 µM,-17.5% (inactive) and -15.1% (inactive)
same,inhibition,[9]; [24],-7.91% and -17.1%
same,inhibition,[9]; [25],-18% and -13.3%
same,inhibition,[10]; at 0.5 µM,-11.8% (inactive) and -3.37% (inactive)
same,inhibition,"[10]; measured here: BGB combination, at 0.5 µM",-0.535% and -8.79%
same,inhibition,"[10]; measured here: BGB combination, at 5 µM",-3.41% and -15.2%
same,inhibition,"[10]; measured here: cisplatin combination, at 0.5 µM",-30.7% and -0.606%
same,inhibition,"[10]; measured here: cisplatin combination, at 5 µM",-23.7% and -8.55%
same,inhibition,"[11]; BGB combination, concentration series, at 5 µM",3.57% and 12%
same,inhibition,[11]; at 0.5 µM,6.89% (inactive) and 6.14% (inactive)
same,inhibition,"[11]; cisplatin combination, concentration series, at 5 µM",5.53% and -6.86%
same,inhibition,[12],-8.79% (inactive) and -10.8% (inactive)
same,inhibition,[12]; measured here: combo with BGB IC20,-1.97% and -5.46%
same,inhibition,[12]; measured here: combo with cisplatin IC20,-27% and -10.4%
same,inhibition,[13]; at 0.5 µM,-17.7% (inactive) and -11.5% (inactive)
same,inhibition,"[13]; cisplatin combination, at 0.5 µM",-34% and -17.3%
same,inhibition,"[13]; cisplatin combination, at 5 µM",-37% and 5.08%
same,inhibition,"[13]; measured here: BGB IC40 combination 0.05 uM, at 0.05 µM",-7.06% and 28.8%
same,inhibition,"[13]; single agent, at 5 µM",-13.3% and -9.78%
same,inhibition,[14]; at 0.5 µM,-1.81% (inactive) and -2.64% (inactive)
same,inhibition,"[14]; cisplatin combo, at 5 µM",-11.2% and 11.2%
same,inhibition,"[14]; measured here: BGB IC40 combination, at 0.05 µM",12.8% and 1.86%
same,inhibition,[14]; [24],-36.9% and 15.4%
same,inhibition,"[14]; single agent, at 5 µM",-12% and -2.61%
same,inhibition,[15]; at 0.5 µM,8.59% (inactive) and -15.2% (inactive)
same,inhibition,[15]; [22],-1.52% and -4.42%
same,inhibition,[15]; [23],13.6% and -22.6%
same,inhibition,"[15]; single agent, at 0.05 µM",15.1% and 18%
same,inhibition,"[15]; single agent, at 5 µM",-31.6% and 28.6%
COCCCCC(=NOCCN)c1ccc(C(F)(F)F)cc1,z-score,[16]; [26],0.785 (inactive) and -0.408 (inactive)
same,z-score,[16]; [27],0.468 and -0.05
CCC(=O)NS(=O)(=O)c1ccc(-c2c(-c3ccccc3)noc2C)cc1,outcome,[17],inactive
COc1cc(N)c(Cl)cc1C(=O)N[C@@H]1CCN(CCCOc2ccc(F)cc2)C[C@@H]1OC,remaining activity,[18],111% (inactive)
C[C@]12C=CC(=O)C=C1CC[C@@H]1[C@@H]2[C@@H](O)C[C@@]2(C)[C@H]1CC[C@]2(O)C(=O)COC(=O)CCC(=O)O,remaining NAD,[19],10 nM (inactive)
CN1CCN2c3ncccc3Cc3ccccc3C2C1 (stereo not given),remaining activity,[18],106% (inactive)
same,outcome,[17],inactive
same,z-score,[16]; [26],0.00763 (inactive) and -0.808 (inactive)
same,z-score,[16]; [27],0.866 and 0.0762
CN1CCc2cc(Cl)c(O)cc2[C@@H](c2ccccc2)C1,remaining activity,[18],107% (inactive)
Cc1c(O)c(=O)ccn1C,remaining NAD,[19],10 nM (inactive)
CC(=O)N1CCN(c2ccc(OC[C@H]3CO[C@](Cn4ccnc4)(c4ccc(Cl)cc4Cl)O3)cc2)CC1,survival,[20],3.25 (inactive)
same,remaining activity,[18],114% (inactive)
same,outcome,[17],inactive
same,z-score,[16]; [26],1.22 (inactive) and -0.0928 (inactive)
same,z-score,[16]; [27],0.853 and 1.14
CC[C@@H]1C(=O)OC[C@@H]1Cc1cncn1C,remaining activity,[18],110% (inactive)
